Results from PubChem BioAssay (Tox21).
Records with an inconclusive call do not appear. Where a call stands in place of a potency, no number is given. Active and inactive are the calls of the source. The call rests on the fitted dose curve; in most records, active means well fitted cell-killing curve with a large enough effect in the repeat runs; inconclusive means weak or mixed curves, or effect the other way; inactive means flat fitted curve, though single readings scatter.

Experiment: qHTS assay to identify small molecule agonists of the TGF-beta/Smad signaling pathway - cell viability counter screen (AID 1346829); further: top concentration of the series differs between compounds; nearly all actives have a fitted effect of over 45% in size
Details: SBE-bla HEK293T viability, CellTiter-Glo luminescence, 5 h; series mostly up to 76.8 µM; activity change, negative = cytotoxicity: at the top concentration
From the text: National Center for Advancing Translational Sciences [NCATS]
NIH Chemical Genomics Center [NCGC]
U.S. Environmental Protection Agency [EPA]
National Institutes of Environmental Health Sciences [NIEHS]
National Toxicology Program [NTP]
U.S. Food and Drug Administration [FDA]
Transforming growth factor beta (TGF-beta) superfamily consists of a large number of structurally related dimeric proteins that act as hormones or local mediators in regulating a wide range of biological functions. This superfamily includes TGF-betas themselves, the bone morphogenetic proteins (BMPs) and the activins. These ligands induce oligomerization of serine/threonine receptor kinases and phosphorylate the cytoplasmic signaling molecules of Smad protein family. CellSensor SBE-bla HEK 293T cell line (Life Technologies, Carlsbad, CA), responsive to TGF-beta was used to screen Tox21 10K compound library for identification of agonists/antagonists of the Smad signaling pathway. This cell line contains a beta-lactamase reporter gene under control of the Smad binding element (SBE) stably integrated into HEK 293T cells. Also cytotoxicity of the compounds was tested in parallel by measuring the cell viability using CellTiter-Glo assay system in the same wells.
Tox21 Assay Protocol Summary:
SBE-bla HEK 293T cells were dispensed at 4,000/well in 6 uL of assay medium into black wall/clear-bottom 1536-well plates using a Multidrop Combi (ThermoFisher Scientific, Waltham, MA) dispenser. After the assay plates were incubated at 37 C and 5% CO2 for an overnight, 23 nL of compounds dissolved in DMSO, positive controls or DMSO only was transferred to the assay plate by a Pintool station (Kalypsys, San Diego, CA). The assay plates were incubated at 37 C and 5% CO2 for 5 hr. One uL of LiveBLAzer B/G FRET substrate (Life Technologies) was added using a Flying Reagent Dispenser (FRD, Aurora Discovery, San Diego, CA) and the plates were incubated at room temperature for 2 hr. Fluorescence intensity (405 nm excitation, 460 nm and 530 nm emissions) was measured using an Envision plate reader (PerkinElmer, Shelton, CT). For cytotoxicity read, 4 uL of CellTiter-Glo reagent (Promega Corporation, Madison, WI) was added to each well of the assay plates using FRD. After 30min incubation at room temperature, the luminescence intensity was measured using ViewLux plate reader (PerkinElmer).

SMILES | Potency | activity change, negative = cytotoxicity
CC1(C)[C@@H](O[C@H]2O[C@H](C(=O)O)[C@@H](O)[C@H](O)[C@H]2O[C@@H]2O[C@H](C(=O)O)[C@@H](O)[C@H](O)[C@H]2O)CC[C@]2(C)[C@H]3C(=O)C=C4[C@@H]5C[C@@](C)(C(=O)O)CC[C@]5(C)CC[C@@]4(C)[C@]3(C)CC[C@@H]12 | inactive | 
CCCCCCCC(=O)O | inactive | 
CC/C(C)=N/O | inactive | 
COC(=O)OC | inactive | 
CC(C)c1ccc(C(C)C)cc1 | inactive | 
OCCOCCOCCOCCOCCO | inactive | 
OC[C@H]1O[C@@H](Oc2ccc(O)cc2)[C@H](O)[C@@H](O)[C@@H]1O | inactive | 
O=[N+]([O-])c1ccccc1C(F)(F)F | inactive | 
CC(=O)OC/C=C(\C)CCC=C(C)C | inactive | 
CC1=CC(=O)CC(C)(C)C1 | inactive | 
CCCOCC(C)O (stereo not given) | inactive | 
CCCCCCCCC(=O)O | inactive | 
CC[N+](CC)(CC(=O)Nc1c(C)cccc1C)Cc1ccccc1 | inactive | 
C[n+]1ccn(CCO)c1 | inactive | 
CCCCCCCCO | inactive | 
NCCNCCNCCN | inactive | 
CC(=O)CC(=O)N(C)C | inactive | 
CCCCCCC(=O)O | inactive | 
COc1c(Cl)ccc(Cl)c1C(=O)O | inactive | 
OCC(O)CS (stereo not given) |  | -4.16% (inactive)

SMILES | Potency | activity change, negative = cytotoxicity
CCn1cc(C(=O)O)c(=O)c2cc3c(cc21)OCO3 | inactive | 
C1CCCNCC1 | inactive | 
Cc1ccccc1C=O | inactive | 
NC(=O)NC(N)=O | inactive | 
Cc1ccncc1 | inactive | 
Oc1ccc(Cc2ccccc2O)cc1 | inactive | 
N[C@@H](Cc1cc(I)c(Oc2ccc(O)c(I)c2)c(I)c1)C(=O)O | inactive | 
Nc1cccc(N)n1 | inactive | 
COCN(COC)c1nc(N(COC)COC)nc(N(COC)COC)n1 | inactive | 
Clc1cccc(Cl)c1NC1=NCCN1 | inactive | 
CC(=O)OCCC(C)C | inactive | 
Cc1ncc(CO)c(CO)c1O | inactive | 
Cc1ccc(Cl)cc1 | inactive | 
O=c1n(CCCN2CCN(c3cccc(Cl)c3)CC2)nc2ccccn12 | inactive | 
COc1ccc2cc3[n+](cc2c1OC)CCc1cc2c(cc1-3)OCO2 | inactive | 
O=C(NCC1CCCCN1)c1cc(OCC(F)(F)F)ccc1OCC(F)(F)F (stereo not given) | inactive | 
C=C(CC(=O)O)C(=O)O | inactive | 
CCN(CC)CCNC(=O)c1ccc(N)cc1 | inactive | 
O=C1O[C@H]([C@H](O)CO)C(O)=C1O | inactive | 
CCCOC(=O)NCCCN(C)C | inactive | 
